# L3MBTL1 block: L3MBTL1 (human) inhibition | Q9Y468 | AlphaScreen L3MBTL1–H3K9me1 peptide binding | Potency, µM (series often up to 57.1 µM), hits mostly inhibitors | actives 0.66% (n = 230,000); further: nearly all actives have a fitted effect of over 60% in size
#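 L3MBTL1 (50 nM) pre-complexed 30 min with biotinylated H3(1-15)K9me1 peptide (75 nM), then compounds added for 30 min at room temperature; AlphaScreen streptavidin donor/nickel chelate acceptor beads (10 ug/mL final) read after 30 min dark incubation.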
# HP1b chromo inh: inhibitors of HP1-beta chromodomain binding to methylated histone tails | P83916 | AlphaScreen HP1-beta / biotin-H3K9me3 peptide binding | Potency, µM (doses to about 114 µM), usual class: inhibitors | actives 0.56% (n = 390,000); further: nearly all actives have a fitted effect of over 70% in size
# Target sequence (P83916 whole entry, looked up): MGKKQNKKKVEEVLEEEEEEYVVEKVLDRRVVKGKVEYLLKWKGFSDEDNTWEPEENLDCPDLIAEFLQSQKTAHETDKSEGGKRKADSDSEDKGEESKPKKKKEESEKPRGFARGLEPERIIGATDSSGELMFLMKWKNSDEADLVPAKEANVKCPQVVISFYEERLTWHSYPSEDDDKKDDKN
#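 Compound inhibition of the preformed complex between 50 nM HP1-beta and 50 nM biotinylated H3K9me3 peptide was read by AlphaScreen. Buffer was PBS pH 7.4 with 0.01% Tween-20. Incubations ran 30 min at room temperature, with 10 ug/mL donor/acceptor beads.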
# G9a block: inhibitors of human histone lysine methyltransferase G9a. Q96KQ7. G9a H3K9 monomethylation, AlphaScreen, 2 h. Potency, µM (titrated, usually from 102 µM), hits mostly inhibitors. actives 8.8% (n = 350,000). AID 504332; further: nearly all actives have a fitted effect of over 75% in size
# Target sequence (Q96KQ7 913-1193 limits assumed): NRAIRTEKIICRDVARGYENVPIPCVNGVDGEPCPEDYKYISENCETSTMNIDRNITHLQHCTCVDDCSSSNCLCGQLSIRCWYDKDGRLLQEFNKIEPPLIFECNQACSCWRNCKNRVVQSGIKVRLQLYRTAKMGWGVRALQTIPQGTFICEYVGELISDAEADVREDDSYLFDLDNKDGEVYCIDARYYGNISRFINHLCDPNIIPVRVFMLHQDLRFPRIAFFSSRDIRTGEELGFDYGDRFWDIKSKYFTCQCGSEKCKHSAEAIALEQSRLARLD
#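 Enzyme 20 nM + cpd, 15 min RT; add b-H3K9 pep 500 nM / SAM 20 uM; 2 h RT; anti-H3K9me1 Ab 0.5 ug/mL + SA donor / anti-rabbit acceptor beads 20 ug/mL each, 10 min; AlphaScreen read.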
# BAZ2B inh: inhibitors of human BAZ2B bromodomain; Q9UIF8; AlphaScreen BAZ2B-H3K14Ac peptide displacement; Potency, µM (titrated, usually from 114 µM), hits mostly inhibitors; actives 4.4% (n = 360,000); further: nearly all actives have a fitted effect of over 60% in size
#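 AlphaScreen displacement: compounds (up to 110uM) incubated 30 min at room temperature with a preformed 50 nM BAZ2B/50 nM biotinylated H3K14Ac peptide complex in PBS pH 7.4 with Tween-20. Donor and acceptor beads at 10 ug/mL final added, 20 min light-protected before reading.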
# JMJD2A Tudor inh: blocks the human JMJD2A Tudor domain | O75164 | AlphaScreen JMJD2A-Tudor / H3K4me3 peptide binding | Potency, µM (top dose mostly 114 µM), hits mostly inhibitors | actives 4.4% (n = 390,000) | AID 504339; further: nearly all actives have a fitted effect of over 50% in size
# Sfp PPTase inh: Sfp phosphopantetheinyl transferase inhibition; Biochemical Sfp PPTase activity, qHTS; Potency, µM, actives largely listed as inhibitors; actives 3.5% (n = 310,000); AID 1490;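 further: the enzyme is Sfp with the accession as filed and its product quenches rhodamine fluorescence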
#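 Sfp 15 nM + cpd, 15 min RT; start w/ rhodamine-CoA 5 uM, BHQ-2-YbbR 12.5 uM (final); 50 mM Hepes pH 7.6, 10 mM MgCl2, 0.01% NP-40, 0.01% BSA; read 525/598 nm at 0 and 30 min.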
# Numbers stand for hits; - = inactive; ? = inconclusive; . = not tested or not shown; ! = repeats disagree; [ ] = remark or other dose. Rows were chosen to be rich in hits. Some 12% of all compounds tested hit in one or more screens of this group. The call rests on the fitted dose curve; in most records, active means well fitted curve in the direction sought with a large enough effect; inconclusive means small, poorly fitted or top-dose-only effect, or another doubt; inactive means no such curve, though single readings can be large; an effect the other way counts as inactive or inconclusive.
SMILES,L3MBTL1 block,HP1b chromo inh,G9a block,BAZ2B inh,JMJD2A Tudor inh,Sfp PPTase inh
CC(=O)N1CCCc2cc(S(=O)(=O)NCc3ccc(OC(C)C)cc3)ccc21,.,-,-,-,-,.
COC(=O)c1c(NC(=O)CCC(=O)O)sc2c1CCCCC2,-,-,?,-,-,-
C=C(C)C(=O)/C=C/c1ccc(C(F)(F)F)cc1,.,.,.,.,.,-
CCOc1ccccc1C1CC(=O)NC(SCC(=O)Nc2nccs2)=C1C#N (stereo not given),.,-,14.1µM,-,-,?
C/C(=N\Nc1ncc(Cl)cc1Cl)c1ccc(OC(F)F)cc1,-,-,-,-,-,56µM
COc1cc(C2C(C(=O)c3ccco3)=C(O)C(=O)N2Cc2ccccc2)ccc1O (stereo not given),.,-,70.8µM,-,56.2µM,-
Cc1ccc(CN2CCN(C3CCNCC3)C(=O)C2=O)cc1,.,-,-,-,-,.
CCCc1cc(C(=O)Nc2sc(C)c(C)c2C(=O)OCC)no1,-,-,10µM,-,-,16µM
COc1ccc(C)cc1NC(=O)CSc1nc(=O)n(Cc2ccncc2)c2c1CCC2,.,-,-,-,-,.
N#Cc1c(/N=C/c2ccco2)oc(-c2ccccc2)c1-c1ccccc1,-,-,?,-,28.2µM,-
CCC(C)(C)C1CCC(NC(=O)N2CCN(c3ccccc3O)CC2)CC1 (stereo not given),.,-,-,-,79µM,-
C=CCn1c(O)c(N=NC(=O)CNC(=O)/C=C/c2ccco2)c2ccccc21,?,-,50µM,?,?,?
COc1cccc(C2C=C(c3cccs3)Nc3ncnn32)c1OC (stereo not given),?,-,.,?,-,50.1µM
O=C1CSC(=S)N1N=Cc1ccccc1O,.,?,.,.,17.8µM,.
Cc1ccc(C)c(N2CCN(C(=O)CCS(=O)(=O)c3ccc4c(c3)CC(=O)N4C)CC2)c1,.,-,-,-,-,.
COCCNC(=O)CCCn1c(=O)[nH]c2ccsc2c1=O,.,-,-,-,-,.
Cc1cc(C)nc(NCC(O)CNc2ccccc2C)n1 (stereo not given),-,-,-,-,-,-
CC(C)C(=O)c1cc2c(cc1NC(=O)c1ccccc1F)OCCO2,.,-,-,-,-,.
NC(=O)c1cccc2c1-c1ccccc1/C2=N/NC(N)=S,.,-,45µM,?,-,-
CCOC(=O)C1CCCN(Cc2cccc(Cl)c2)C1 (stereo not given),-,?,8.91µM,?,2.82µM,-
O=S(=O)(c1cccc(Cl)c1)N1CN(CC2CCCO2)c2nc3ccccc3nc21 (stereo not given),.,-,.,?,-,-
CCN1CCN(C(=O)c2cc3cc([N+](=O)[O-])ccc3oc2=O)CC1,-,-,?,-,-,-
Cc1nc2cnc(N3CCNCC3)nc2n(-c2ccccc2)c1=O,.,.,-[12.7 µM],.,.,-
CCCn1c(SCC(=O)NCc2ccco2)nnc1-c1ccncc1,-,-,-,-,-,-
COc1ccc(-n2nc(C(=O)Nc3ccc(C)cn3)c3c4ccccc4n(C)c3c2=O)cc1,.,-,-,.,-,.
SMILES,L3MBTL1 block,HP1b chromo inh,G9a block,BAZ2B inh,JMJD2A Tudor inh,Sfp PPTase inh
Oc1c(N=NC(=S)Nc2ccccc2F)c2ccccc2n1Cc1ccccc1Cl,.,?,18µM,?,4µM,-
O=C(NCc1ccccc1)C(=O)Nc1c2c(nn1-c1ccc(F)cc1)CSC2,.,-,-,-,-,.
CCCOc1ccc(C(=O)Nc2ccc(NC(=O)c3ccccc3)c(C)c2)cc1,.,-,?,-,-,.
COc1ccc(C2CC(=O)N(c3ccccc3)C3=C2C(=O)CCC3)cc1 (stereo not given),-,-,-[12.7 µM],-,-,-
NS(=O)(=O)c1ccc(CNC(=O)c2ccccn2)cc1,-,-,-,79µM,-[11.4 µM],-
CCOC(=O)N1CCN(C(=O)c2cc3c(=O)n4ccccc4nc3s2)CC1,.,-,-,-,-,-
CN(C)S(=O)(=O)c1ccc2c(c1)/C(=C/c1cc3c([nH]1)CCCC3)C(=O)N2,-,-,11.2µM!,-,-,.
CN(CC(=O)Nc1cccc(F)c1)C(=O)c1ccc(N2CCCC2)c([N+](=O)[O-])c1,-,-,50µM,?,?,.
O=C(O)c1ccc(NCCc2ccc(Cl)cc2)c([N+](=O)[O-])c1,.,-,79µM,?,-,-
O=c1nccc(Nc2ccccc2)[nH]1,-,-,-[12.7 µM],-,-,-
CCc1cccc(NC(=O)CCNS(=O)(=O)c2ccc3c(c2)CCN3C(C)=O)c1,.,-,-,.,-,.
Cc1ccc(Nc2ncnc3onc(C)c23)cc1Cl,.,-,-,-,-,.
CC(C)c1nnc(NC(=O)c2nc(S(=O)(=O)Cc3ccccc3)ncc2Cl)s1,.,-,8.9µM,50µM!,-,-
CCCn1nnnc1SCC(=O)Nc1sc(C)c(C)c1C#N,.,-,-[12.7 µM],-,-,50.1µM
S=C(NCCCn1ccnc1)Nc1ccc(Cl)cc1Cl,-[11.4 µM],-,-,50.1µM,-,-
Cc1ccc2nc(Cl)nc(-c3ccccc3)c2c1,-,-,-,-,-,-
Cc1cccc(NC(=O)/C=C/c2ccc([N+](=O)[O-])s2)c1,-,-,-,-,-,-
Cc1c(CCC(=O)NCCc2ccccc2)c(=O)oc2c(C)c(O)ccc12,.,-,-,-,-,.
CN(C)c1ncc2nc(-c3cccs3)c(=O)n(-c3ccccc3)c2n1,.,.,-[0.501 µM],.,.,-
CCC(C)NC(=O)CCn1c(-c2ccccc2)cc(C(C)=O)c1C (stereo not given),-,-,-,50.1µM,-,-
O=C(CCCCn1cnc2c(=S)nc[nH]c21)Nc1ccc(C(=O)O)cc1,.,71µM,.,.,1.4µM,.
C=C1C(=O)C=C2CN(C(=O)c3ccccc3)[C@@](Cc3ccc(F)cc3)(C(=O)OC)[C@@H]12,-,-,8.91µM,-,-,10µM
O=C(O)Cn1cnc2ccccc2c1=O,.,-,-,-,-,-
Cc1nnc(SCc2c(Cl)cccc2[N+](=O)[O-])s1,-,-,?,-,-,-
COc1ccc(CCNC(=O)c2c(Nc3ccccc3C)sc(C(=O)c3ccccc3)c2N)cc1OC,.,-,8.9µM,?,?,.
CC1(C)CC(=O)C2=C(C1)NC1=C(C(=O)c3ccccc31)C2c1ccccc1 (stereo not given),?,50µM,20µM,32µM,40µM,-
Cc1cccc(OCCSc2nc3ccc(NC(=O)c4cccs4)cc3s2)c1,.,-,-,?,-,.
